The record followed here is PubChem BioAssay (NCATS).

Records with an inconclusive call do not appear. Calls of active or inactive are those of the source. Unless noted, calls come from the whole dose curve; as a rule, active = well fitted curve in the direction sought with a large enough effect; inconclusive = small, poorly fitted or top-dose-only effect, or another doubt; inactive = no such curve, though single readings can be large; an effect the other way counts as inactive or inconclusive.

A short description of experiment [1]: AP1 Signaling Pathway (AID 357; active = well fitted curve in either direction with a large enough effect, not every such curve was filed as active; note: % is set by controls: 0 for no effect and ±100 for the full control effect). As to conditions: ME-180 AP-1-bla reporter, EGF-induced, beta-lactamase ratio, 5 h. In outline: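 Cells are seeded overnight, exposed to compound titrations and an EC50 level of EGF for 5 hours at 37 °C, then loaded with CCF4 dye for 2.5 hours. Beta-lactamase activity under the AP-1 element is read as a blue/green ratio.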
For experiment [2], the target named is Cytochrome P450 1A2 (Homo sapiens) (UniProt P05177). The experiment in a line: p450-cyp1a2 (AID 410; calls by dose curve; note: potency is the fitted concentration of half-maximal effect). In outline:
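Read-out is luminescence from luciferin produced by CYP1A2 demethylation of Luciferin-ME (100uM, at Km). Detection reagent stopped the 60 min NADPH-dependent reaction; signals were normalized to 57 uM furafylline.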

Experiment [3] is described as follows: NFAT Signaling Pathway (AID 444; active = well fitted curve in either direction with a large enough effect, not every such curve was filed as active;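 note: carbachol stimulus at about its EC50 of 1 µM final; % is set by controls: 0 for no effect and ±100 for the full control effect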). The note with it: Jurkat NFAT-bla M1, carbachol, beta-lactamase ratio, 5 h. Summed up:
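Read-out: CCF4 FRET ratio (460 nm/530 nm) after 1 h RT dye loading, used for %activity and AC50 from titration series. Cells: Jurkat NFAT-β-lactamase/M1 line, treated with compound plus 1 uM carbachol for 5 h, 37 °C.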

The nature of experiment [4]: Stat Signaling Pathway (AID 446; active = well fitted curve in either direction with a large enough effect, not every such curve was filed as active;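 note: ME-180 cervical cancer cells given 40 pM IL-6 alongside compound; SIE-controlled beta-lactamase reporter measured as 460/530 nm FRET emission ratio; % is set by controls: 0 for no effect and ±100 for the full control effect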). As to conditions: ME-180 (cervical carcinoma) SIE beta-lactamase reporter, IL-6 stimulated, 5 h. Summed up:
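Normalization used AC90 stimulation (300 pM IL-6) and AC90 inhibition (125 nM pan-JAK inhibitor at 40 pM IL-6). The underlying signal is SIE-driven beta-lactamase in ME-180 cells after 5 h IL-6 exposure with compound.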

Experiment [5] addresses Glucocorticoid receptor (Homo sapiens) (UniProt P04150). The experiment is described as follows: GR-GFP Redistribution (AID 450;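 active = compounds whose dose series gives a full or clear partial fitted curve of increased nuclear translocation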; note: potency is the fitted concentration of half-maximal effect). The note with it: U2OS GR-GFP nuclear translocation, laser cytometry, 2 h.
The target is the same in experiment [6]. The experiment in a line: GR-EFC Redistribution (AID 451; calls by dose curve; note: potency is the fitted concentration of half-maximal effect). The note with it: CHO-K1 GR-EFC translocation, beta-gal luminescence, 2 h. Summed up:
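Translocation of GR-ED fusion to nuclear EA restores b-gal, read by luminescence after 1 h room-temperature detection. Engineered CHO-K1 biosensor cells, 1,000/well, exposed 2 h at 37 C to titrations up to 46 uM final.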

The target of experiment [7] is Mitogen-activated protein kinase 10 (Mus musculus) (UniProt Q61831). The experiment is described as follows: JNK3 AlphaScreen Assay (AID 530; active = well fitted curve in either direction with a large enough effect, not every such curve was filed as active;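 note: kinase came from lysate of stimulated human HepG2 cells; signal reports phosphorylation of biotinylated GST-cJun 1-79 at Ser73 with 10 µM ATP; % is set by controls: 0 for no effect and ±100 for the full control effect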). Summed up:
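Kinase buffer: 20 mM Tris-HCl pH 7.6, 10 mM MgCl2, 1 mM DTT, 0.1 mM Na3VO4, 0.01% Tween-20; ATP 10 uM. Substrate biotin-GST-cJun(1-79), enzyme from activated HepG2 lysates. Detection by Ser73 phospho-antibody AlphaScreen.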
Background: In Alpha technology, singlet oxygen from a donor bead excites a nearby acceptor bead.

The target in experiment [8] is 3',5'-cyclic-AMP phosphodiesterase 4B (Homo sapiens) (UniProt Q07343). The experiment in a line: qHTS Assay for Inhibitors of PDE-IV (AID 607; active = well fitted activation curve with a large enough effect in the main read-out, with a control signal flat, not every such curve was filed as active; note: % of control where 0% means no effect). In outline: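 HEK293 ACTOne cells with CNG channel (1000/well), endogenous PDE4; membrane potential dye, compounds up to 22.9 uM final. Fluorescence Ex 535/Em 590; RO 20-1724 (100 uM final) as reference.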
Chain of 3',5'-cyclic-AMP phosphodiesterase 4B (Homo sapiens) (Q07343 whole entry, looked up): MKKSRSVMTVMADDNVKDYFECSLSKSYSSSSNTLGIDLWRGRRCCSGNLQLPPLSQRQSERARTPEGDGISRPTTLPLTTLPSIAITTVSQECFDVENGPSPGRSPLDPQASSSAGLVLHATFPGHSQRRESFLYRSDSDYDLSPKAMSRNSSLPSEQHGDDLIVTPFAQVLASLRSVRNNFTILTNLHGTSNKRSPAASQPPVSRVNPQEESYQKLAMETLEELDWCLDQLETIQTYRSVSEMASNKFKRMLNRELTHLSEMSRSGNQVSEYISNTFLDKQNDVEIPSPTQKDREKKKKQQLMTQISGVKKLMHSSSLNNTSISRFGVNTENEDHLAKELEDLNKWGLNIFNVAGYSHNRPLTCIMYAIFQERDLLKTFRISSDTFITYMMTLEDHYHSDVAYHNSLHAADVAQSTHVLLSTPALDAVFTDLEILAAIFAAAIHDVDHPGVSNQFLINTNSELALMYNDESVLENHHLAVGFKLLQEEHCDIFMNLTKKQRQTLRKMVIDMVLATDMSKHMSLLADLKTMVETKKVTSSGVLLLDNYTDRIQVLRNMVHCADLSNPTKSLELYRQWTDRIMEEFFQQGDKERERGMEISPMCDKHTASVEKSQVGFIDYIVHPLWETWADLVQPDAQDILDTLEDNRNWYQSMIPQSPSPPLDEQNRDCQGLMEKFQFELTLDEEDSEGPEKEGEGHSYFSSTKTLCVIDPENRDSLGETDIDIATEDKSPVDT
(Quantitative high-throughput screening tests each substance at several concentrations.)

Experiment [9] can be described thus: qHTS Assay for Lipid Storage Modulators (AID 1519; calls by dose curve). The note with it: Drosophila S3 cells, BODIPY lipid droplet/cell ratio, laser cytometry, cells loaded with oleic acid; for activity change, negative = inhibition: at 25.7 µM (top of the series). In outline:
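Cells seeded at 5,000 per well were treated with compounds over a concentration series and loaded with oleic acid (400 uM, as added). Lipid droplet fluorescence (488 nm excitation, 500-530 nm channel) was read by laser-scanning cytometry and normalized to 20 uM Triacsin C.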

Experiment [10] concerns the target ATP-dependent 6-phosphofructokinase (Trypanosoma brucei brucei) (UniProt O15648). The experiment in a line: qHTS Assay to Find Inhibitors of T. brucei phosphofructokinase: hit validation (AID 492961). In outline:
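Measures ADP output of PFK (1.25 nM) at 0.1 mM ATP, 0.5 mM F6P, pH 8.0 TEA buffer with 5 mM MgCl2. No-enzyme wells define full inhibition; uninhibited enzyme wells define zero.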

In experiment [11] the target is Luciferin 4-monooxygenase (Photinus pyralis) (UniProt P08659). The experiment in a line: Biochemical firefly luciferase enzyme assay for NPC (AID 624030).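 Note: purified P. pyralis luciferase at 10 nM with luciferin and ATP substrate; 0% = DMSO and -100% = full luciferase inhibition by PTC124 control; nearly all actives have a fitted effect of over 70% in size.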 Summed up:
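Direct inhibition of firefly luciferase enzyme (10 nM final, 50 mM Tris Acetate) assessed by luminescence within 5 minutes. Percent activity scaled between DMSO and PTC124 positive control, with concentration-effect curves classified by fit quality and response.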

Experiment [12] in a line: qHTS profiling for inhibitors of Plasmodium falciparum proliferation (AID 504749).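 Note: 0% = DMSO vehicle and full inhibition = artemisinin control; nearly all actives have a fitted effect of over 60% in size.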 The note with it: P. falciparum in erythrocytes, SYBR Green DNA, 72 h, at 12.8 µM (top of the series). Summed up: (§1)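 In a 72 h erythrocytic culture (37 C, humidified, 5% CO2) at 2.5% hematocrit and 0.3% starting parasitemia, compounds were tested; SYBR Green I in detergent lysis buffer stained parasite DNA overnight.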

Another experiment deals with AS120. The description is as above. As to conditions: P. falciparum in erythrocytes, SYBR Green DNA, 72 h; series mostly up to 28.7 µM. Summed up:
as §1

The subject of another experiment is CP238. Described as above. As to conditions: P. falciparum in erythrocytes, SYBR Green DNA, 72 h; series mostly up to 12.8 µM. In outline: as §1
Another experiment deals with CP265. Described as above. The note with it: P. falciparum in erythrocytes, SYBR Green DNA, 72 h; series mostly up to 12.8 µM. In outline:
as §1

The next experiment deals with FAB9. The experiment is described as above. As to conditions: P. falciparum in erythrocytes, SYBR Green DNA, 72 h; series mostly up to 12.8 µM. In outline:
as §1

For experiment [13], the target named is Pyruvate kinase (Leishmania mexicana) (UniProt Q27686). The experiment is described as follows: qHTS Validation Assay for Inhibitors of Leishmania Mexicana Pyruvate Kinase (AID 945).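 Note: 0% = DMSO only neutral control wells.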 Summed up: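 Eight-point qHTS titrations in triplicate, data normalized to DMSO neutral control. Reaction: 0.2 nM LmPYK E451W mutant, 0.5 mM PEP, 0.1 mM ADP, 7 mM MgCl2, pH 7.2, one hour at room temperature; luminescent ATP detection.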
Chain of Pyruvate kinase (Leishmania mexicana) (Q27686 2-499 E452W): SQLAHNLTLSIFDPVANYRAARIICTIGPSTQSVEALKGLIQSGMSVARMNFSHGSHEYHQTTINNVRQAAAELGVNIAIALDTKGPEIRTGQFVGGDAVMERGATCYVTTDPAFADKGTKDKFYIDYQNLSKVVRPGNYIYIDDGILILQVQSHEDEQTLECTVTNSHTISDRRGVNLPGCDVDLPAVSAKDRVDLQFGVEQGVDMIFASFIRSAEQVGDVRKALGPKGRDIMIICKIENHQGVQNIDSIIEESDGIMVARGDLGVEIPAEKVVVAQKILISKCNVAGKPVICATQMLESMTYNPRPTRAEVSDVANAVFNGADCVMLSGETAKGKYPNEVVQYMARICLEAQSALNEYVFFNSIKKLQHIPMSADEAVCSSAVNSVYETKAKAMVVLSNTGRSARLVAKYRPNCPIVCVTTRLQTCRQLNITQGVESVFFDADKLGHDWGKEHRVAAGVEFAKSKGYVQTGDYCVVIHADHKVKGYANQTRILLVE

In experiment [14] the target is Alpha-galactosidase A (Homo sapiens) (UniProt P06280). The experiment is described as follows: Counterscreen for Glucocerebrosidase Inhibitors: qHTS Assay for Human alpha-Galactosidase at pH 4.5 (AID 992). Note: 0% is about no effect. In outline:
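Steps: enzyme (2 nM final), then compound across 0.7 nM to 77 uM, then 80 uM fluorogenic galactopyranoside substrate; incubate 20 min at room temperature; quench at pH 10; measure fluorescence at 365/440 nm.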
In general terms: A counterscreen serves to expose hits that act by an unwanted route or on another target.

Experiment [15] addresses alpha-glucosidase (Oryza sativa, rice) (UniProt Q653V4). The experiment is described as follows: Counterscreen for Glucocerebrosidase Inhibitors: qHTS Assay for Rice alpha-Glucosidase at pH 5.0 (AID 997).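 Note: 0% = full activity with enzyme and -100% = basal without enzyme.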 Summed up:
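Endpoint fluorogenic assay at pH 5.0: compounds (0.7 nM to 77 uM) titrated against 4 nM rice enzyme and 400 uM 4-MU-alpha-glucoside for 20 min at room temperature; NaOH/glycine stop, read ex 365/em 440 nm, Hill-fitted AC50.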

Experiment [16] has as its target Ubiquitin carboxyl-terminal hydrolase 1 (Homo sapiens) (UniProt O94782). The experiment is described as follows: Inhibitors of USP1/UAF1: Pilot qHTS (AID 504865).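 Note: rhodamine fluorescence freed from ubiquitin-rhodamine substrate followed over time; top concentration of the series differs between compounds; % is set by controls: 0 for no effect and ±100 for the full control effect; nearly all actives have a fitted effect of over 35% in size.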 In outline: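 Enzyme-free wells gave the negative control, while test wells held 1nM USP1/UAF1 preincubated with compound for 15 min at room temperature. Ub-Rho at 150nM final started the reaction, and fluorescence at 480/540 nm was recorded kinetically.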

[17] abbreviates: at 7.69 µM (top of the series) unless noted.
Where [18] appears, read: measured here: cell count channel max response.
Where [19] appears, read: measured here: lipid channel max response.

Chain of Luciferin 4-monooxygenase (Photinus pyralis) (P08659 whole entry, looked up): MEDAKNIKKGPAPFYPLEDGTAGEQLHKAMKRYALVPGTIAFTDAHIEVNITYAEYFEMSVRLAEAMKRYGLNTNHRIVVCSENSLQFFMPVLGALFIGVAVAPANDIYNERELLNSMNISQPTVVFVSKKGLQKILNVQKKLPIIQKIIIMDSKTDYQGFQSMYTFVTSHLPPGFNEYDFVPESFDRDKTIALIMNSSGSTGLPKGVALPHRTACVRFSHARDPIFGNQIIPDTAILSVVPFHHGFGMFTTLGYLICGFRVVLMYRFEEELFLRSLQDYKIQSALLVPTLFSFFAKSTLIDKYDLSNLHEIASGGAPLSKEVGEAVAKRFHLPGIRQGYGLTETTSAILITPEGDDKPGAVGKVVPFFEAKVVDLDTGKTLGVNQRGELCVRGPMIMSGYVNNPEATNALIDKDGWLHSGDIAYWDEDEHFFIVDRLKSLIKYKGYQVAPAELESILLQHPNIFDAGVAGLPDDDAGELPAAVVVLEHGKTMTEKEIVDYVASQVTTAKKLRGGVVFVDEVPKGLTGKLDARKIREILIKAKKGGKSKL
Chain of Glucocorticoid receptor (Homo sapiens) (P04150 whole entry, looked up): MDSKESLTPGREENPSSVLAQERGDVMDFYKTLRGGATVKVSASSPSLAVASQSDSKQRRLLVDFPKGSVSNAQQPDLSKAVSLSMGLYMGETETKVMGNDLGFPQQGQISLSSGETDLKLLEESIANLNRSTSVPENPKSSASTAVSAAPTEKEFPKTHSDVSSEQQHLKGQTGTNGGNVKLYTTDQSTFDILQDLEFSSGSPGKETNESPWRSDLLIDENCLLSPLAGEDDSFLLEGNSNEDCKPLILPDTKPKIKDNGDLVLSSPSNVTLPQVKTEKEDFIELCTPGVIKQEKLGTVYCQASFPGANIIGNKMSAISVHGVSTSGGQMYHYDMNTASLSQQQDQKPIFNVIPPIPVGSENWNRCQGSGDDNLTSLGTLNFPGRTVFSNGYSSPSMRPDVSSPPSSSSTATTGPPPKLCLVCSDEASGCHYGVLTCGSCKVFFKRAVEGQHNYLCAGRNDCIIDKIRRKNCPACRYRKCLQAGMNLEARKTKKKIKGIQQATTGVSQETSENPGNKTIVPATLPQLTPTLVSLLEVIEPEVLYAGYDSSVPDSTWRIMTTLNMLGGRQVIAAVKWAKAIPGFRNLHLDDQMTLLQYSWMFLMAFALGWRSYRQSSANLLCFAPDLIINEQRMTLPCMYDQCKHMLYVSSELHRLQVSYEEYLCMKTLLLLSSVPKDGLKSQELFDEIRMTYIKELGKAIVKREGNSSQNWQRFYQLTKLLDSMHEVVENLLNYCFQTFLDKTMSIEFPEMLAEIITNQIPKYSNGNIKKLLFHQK
Chain of ATP-dependent 6-phosphofructokinase (Trypanosoma brucei brucei) (O15648 whole entry, looked up): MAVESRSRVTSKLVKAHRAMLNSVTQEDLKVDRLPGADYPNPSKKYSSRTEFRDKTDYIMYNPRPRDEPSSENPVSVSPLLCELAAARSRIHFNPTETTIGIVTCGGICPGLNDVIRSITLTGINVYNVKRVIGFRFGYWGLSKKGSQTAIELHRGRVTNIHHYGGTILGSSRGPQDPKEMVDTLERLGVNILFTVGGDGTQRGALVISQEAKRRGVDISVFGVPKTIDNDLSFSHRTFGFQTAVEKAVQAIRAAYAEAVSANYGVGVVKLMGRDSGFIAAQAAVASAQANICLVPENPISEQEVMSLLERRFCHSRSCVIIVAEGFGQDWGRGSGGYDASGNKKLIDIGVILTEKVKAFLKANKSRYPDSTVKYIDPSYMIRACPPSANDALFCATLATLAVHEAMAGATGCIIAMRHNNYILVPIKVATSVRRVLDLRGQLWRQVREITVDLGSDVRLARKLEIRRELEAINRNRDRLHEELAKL
Chain of Cytochrome P450 1A2 (Homo sapiens) (P05177 whole entry, looked up): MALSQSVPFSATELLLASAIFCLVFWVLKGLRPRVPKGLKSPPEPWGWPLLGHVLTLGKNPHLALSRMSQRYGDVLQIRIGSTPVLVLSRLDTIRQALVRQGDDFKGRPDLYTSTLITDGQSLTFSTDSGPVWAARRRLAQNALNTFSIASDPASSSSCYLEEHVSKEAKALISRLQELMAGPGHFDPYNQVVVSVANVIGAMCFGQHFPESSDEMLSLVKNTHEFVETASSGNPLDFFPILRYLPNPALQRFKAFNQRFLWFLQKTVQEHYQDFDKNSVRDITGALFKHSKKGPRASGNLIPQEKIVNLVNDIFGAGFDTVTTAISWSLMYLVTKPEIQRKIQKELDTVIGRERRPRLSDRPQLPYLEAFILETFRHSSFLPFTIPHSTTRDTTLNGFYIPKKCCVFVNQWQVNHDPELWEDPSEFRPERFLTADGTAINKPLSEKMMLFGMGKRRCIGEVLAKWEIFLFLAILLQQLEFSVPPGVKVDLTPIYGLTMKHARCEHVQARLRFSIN
Chain of Ubiquitin carboxyl-terminal hydrolase 1 (Homo sapiens) (O94782 whole entry, looked up): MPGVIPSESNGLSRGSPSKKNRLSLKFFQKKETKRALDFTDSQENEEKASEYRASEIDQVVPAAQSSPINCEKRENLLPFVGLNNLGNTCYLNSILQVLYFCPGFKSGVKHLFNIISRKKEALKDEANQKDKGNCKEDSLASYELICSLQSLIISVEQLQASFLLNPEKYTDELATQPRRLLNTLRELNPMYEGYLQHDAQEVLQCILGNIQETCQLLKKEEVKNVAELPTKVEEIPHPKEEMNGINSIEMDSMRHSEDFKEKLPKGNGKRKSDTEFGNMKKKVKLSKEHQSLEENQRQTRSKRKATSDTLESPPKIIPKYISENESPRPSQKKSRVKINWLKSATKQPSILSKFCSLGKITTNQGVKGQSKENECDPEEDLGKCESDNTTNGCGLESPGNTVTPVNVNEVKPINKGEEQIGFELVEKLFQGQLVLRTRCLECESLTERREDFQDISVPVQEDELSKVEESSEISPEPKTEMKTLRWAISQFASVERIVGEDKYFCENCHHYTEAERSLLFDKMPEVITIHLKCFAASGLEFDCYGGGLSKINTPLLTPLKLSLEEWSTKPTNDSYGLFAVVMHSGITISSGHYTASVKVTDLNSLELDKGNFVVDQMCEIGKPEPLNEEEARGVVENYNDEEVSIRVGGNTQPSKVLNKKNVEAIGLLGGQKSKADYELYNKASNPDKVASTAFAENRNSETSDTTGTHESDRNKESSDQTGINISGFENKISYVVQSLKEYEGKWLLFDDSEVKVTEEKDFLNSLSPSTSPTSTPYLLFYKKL
Chain of Alpha-galactosidase A (Homo sapiens) (P06280 whole entry, looked up): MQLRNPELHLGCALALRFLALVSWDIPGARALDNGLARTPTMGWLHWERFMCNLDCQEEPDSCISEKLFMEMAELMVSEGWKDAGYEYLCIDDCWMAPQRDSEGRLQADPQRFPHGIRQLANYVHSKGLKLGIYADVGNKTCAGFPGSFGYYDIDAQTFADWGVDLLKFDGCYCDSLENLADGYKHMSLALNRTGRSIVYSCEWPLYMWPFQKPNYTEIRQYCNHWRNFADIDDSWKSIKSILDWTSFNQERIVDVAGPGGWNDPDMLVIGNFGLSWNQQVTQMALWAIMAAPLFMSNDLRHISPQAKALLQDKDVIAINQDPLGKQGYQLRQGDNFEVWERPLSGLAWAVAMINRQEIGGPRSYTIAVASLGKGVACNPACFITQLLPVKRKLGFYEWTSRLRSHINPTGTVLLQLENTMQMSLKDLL

Regarding `NC(=O)OC[C@H](O)COc1ccc(Cl)cc1`, the activity change, negative = inhibition is -4.9% [at 17.2 µM] (inactive) in experiment [1] (setting [17]), -9.21% [at 17.2 µM] (inactive) in [3] (setting [17]) and -1.93% (inactive) in [9]. In addition, the Potency was 10 µM (active) in experiment [2], > 20.6 µM (inactive) in experiment [5] and > 20.6 µM (inactive) in experiment [6]. The activity, negative = inhibition was 14.1% [at 17.2 µM] (inactive) in experiment [4] (setting [17]), -2.39% (inactive) in experiment [12] (parasite line A) and -7.73% (inactive) in experiment [12] (parasite line B). In addition, the Potency entry (in experiment [7]; in [8]; in the experiment on AS120; with CP238; with CP265; in the experiment with FAB9) was “inactive” each time. Also, the max response in experiment [9] (setting [18]) was found to be 14%; in experiment [9] (setting [19]), 12%. Further, the outcome in [10] and in [11] was inactive.

Turning to `C[C@@H](C(=O)O)c1cccc(C(=O)c2ccccc2)c1`, the activity change, negative = inhibition is 5.98% (inactive) in experiment [1] (at 17.2 µM (top of the series)); 9.29% (inactive) in [1] (at 38 µM (top of the series)); 5.64% (inactive) in [3] (at 17.2 µM (top of the series)); 19.5% (inactive) in experiment [3] (at 38 µM (top of the series)); -0.218% (inactive) in experiment [9]. Moreover, the activity, negative = inhibition in [4] (at 17.2 µM (top of the series)) was 6.92% (inactive); in experiment [4] (at 38 µM (top of the series)), 4.82% (inactive). In addition, the Potency result in experiment [7], in [8] and in experiment [16] was “inactive” in each case. In addition, the molecule was classed as inactive in experiment [13], in experiment [14], in experiment [15], in [10] and in [11]. Moreover, the values for the max response in [9] (setting [18]) and in experiment [9] (setting [19]) were 11.1% and 10.1%, respectively.

Turning to `CO[C@H]1C[C@@H](O[C@@H]2[C@H](C)[C@H](O[C@@H]3O[C@@H](C)C[C@@H](N(C)C)[C@@H]3O)[C@H](C)C[C@]3(CO3)C(=O)[C@H](C)[C@H](O)[C@H](C)[C@H](C)OC(=O)[C@@H]2C)O[C@@H](C)[C@H]1O`, the activity change, negative = inhibition is 2.97% [at 17.2 µM] (inactive) in experiment [1] (setting [17]), 8.23% [at 17.2 µM] (inactive) in experiment [3] (setting [17]) and 1.28% (inactive) in experiment [9]. In addition, the Potency result (in experiment [2]; in experiment [7]; in experiment [8]; in experiment [16]; in the experiment with AS120; in the experiment with CP238) was “inactive” throughout. Besides, the Potency entry in the experiment with CP265 and with FAB9 was “inactive” each time. Further, the activity, negative = inhibition in experiment [4] (setting [17]) is -6.44% [at 17.2 µM] (inactive); in [12] (parasite line A), -15.5% (inactive); in [12] (parasite line B), -11.7% (inactive). Also, the Potency in experiment [5] and in [6] was > 20.6 µM (inactive) in each case. The max response in [9] (setting [18]) is 9.47%; in experiment [9] (setting [19]), 11.6%. For the same molecule, the outcome in experiment [10] and in experiment [11] was inactive.
